Laboratory results published in PubChem BioAssay (EPA / NIEHS).
Calls of active or inactive are those of the source. Rule for the calls: active = hit-call score of the fitted dose curve at least 0.9, where 1 is the maximum; inactive = score below 0.9.

target: Nuclear respiratory factor 1 (Homo sapiens) (UniProt Q16656); assay: ATG_NRF1_CIS: Attagene CIS-FACTORIAL HepG2 Assay for human Nuclear Respiratory Factor 1 (NRF1) Orphan Gene (AID 2282987); conditions: HepG2 NRF1 cis-element reporter, Attagene multiplex; actives raise or lower the signal
Method: ATG_CIS is a cell-based, multiplexed-readout assay that uses HepG2, a human liver cell line, with measurements taken at 24 hours after chemical dosing in a 24-well plate.ATG_NRF1_CIS is one of 52 assay component(s) measured or calculated from the ATG_CIS assay. It is designed to make measurements of mRNA induction, a form of inducible reporter, as detected with fluorescence intensity signals by Reverse transcription polymerase chain reaction (RT-PCR) and Capillary electrophoresis technology.Data from the assay component ATG_NRF1_CIS was analyzed into 1 assay endpoint. This assay endpoint, ATG_NRF1_CIS, was analyzed with bidirectional fitting relative to DMSO as the negative control and baseline of activity. Using a type of inducible reporter, measures of mRNA for gain or loss-of-signal activity can be used to understand the reporter gene at the transcription factor-level as they relate to the gene NRF1. Furthermore, this assay endpoint can be referred to as a primary readout, because this assay has produced multiple assay endpoints where this one serves a reporter gene function. To generalize the intended target to other relatable targets, this assay endpoint is annotated to the dna binding intended target family, where the subfamily is nuclear respiratory factors.
Human liver HepG2 cells are transiently transfected with multiple reporter transcription units (MRTUs) in 6-well plates using FuGene 6 reagent (Roche; 3 ml FuGene/1 mg DNA). The MRTU constructs are regulated by a cis-regulating element (promoter). […] A major difference between the CIS and TRANS system is that in CIS activities of endogenous TFs are measured, whereas the TRANS assay evaluates changes in activities of exogenous, chimeric NR-Gal4 proteins. […] At the end of 24 hour incubation, total RNA was isolated using TriZol reagent (Invitrogen). The isolated RNA is then reverse-transcribed using oligo(dT) primer and Mo-MLV reverse transcriptase (Invitrogen) with DNAse I (Ambion) treatment for 30 min. The one-tenth of the produced cDNA was amplified by PCR using Taq DNA polymerase (Invitrogen) and two reporter sequence-specific primers. The PCR products were fluorescently labeled by primer extension with 6-arboxyfluorescein (6-FAM) 5'-labeled reporter sequence-specific primer (2 min at 95 C, 20 s at 68 C and 10 min at 72 C) and these products were digested with 5U of HpaI (New England Biolabs) for 2h at 37 C. The fragments were purified using Qiaquick PCR columns (Qiagen), analyzed on an ABI 3130xL genetic analyzer (Applied Biosystems) with peak positions identified by using a set of X-rhodamine (ROX)-labeled MapMarker1000 molecular weight standards (BioVentures). The raw capillary electrophoresis data was processed using Attagraph software (Attagene).

Sequence of Nuclear respiratory factor 1 (Homo sapiens) (Q16656 whole entry, looked up): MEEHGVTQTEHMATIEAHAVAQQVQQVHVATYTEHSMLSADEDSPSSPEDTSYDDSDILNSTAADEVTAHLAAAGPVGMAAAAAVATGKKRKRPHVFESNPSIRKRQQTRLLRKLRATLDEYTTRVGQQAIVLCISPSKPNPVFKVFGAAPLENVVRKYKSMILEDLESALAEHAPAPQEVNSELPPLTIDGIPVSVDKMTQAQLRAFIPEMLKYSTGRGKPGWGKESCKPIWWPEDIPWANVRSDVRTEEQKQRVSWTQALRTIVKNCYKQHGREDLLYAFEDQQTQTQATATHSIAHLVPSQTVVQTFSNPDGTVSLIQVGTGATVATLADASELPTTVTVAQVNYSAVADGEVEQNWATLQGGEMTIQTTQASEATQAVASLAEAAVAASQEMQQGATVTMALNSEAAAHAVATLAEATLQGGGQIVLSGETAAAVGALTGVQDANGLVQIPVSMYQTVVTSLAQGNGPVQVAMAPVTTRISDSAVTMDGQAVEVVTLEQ

| Compound | outcome |
| --- | --- |
| Cc1cc(C)c(S(=O)(=O)O)cc1N=Nc1cc(S(=O)(=O)O)c2ccccc2c1O | inactive |
| CC[N+](CC)(CC(=O)Nc1c(C)cccc1C)Cc1ccccc1 (tested in a mixture with another compound) | inactive |
| CCC(C)=NO | inactive |
| CNC(=C[N+](=O)[O-])NCCSCc1csc(CN(C)C)n1 | inactive |
| O=C(O)/C=C\C(=O)O | inactive |
| CCCC(=O)OC/C=C(\C)CCC=C(C)C | inactive |
| Oc1ccc(Oc2ccccc2)cc1 | inactive |
| Cc1cc(-n2nc3ccc(Cl)cc3n2)c(O)c(C(C)(C)C)c1 | inactive |
| CCCCCCCCCCC1CO1 (stereo not given) | inactive |
| C=CCOCC(CC)(CO)COCC=C | inactive |
| COC(=O)c1ccccc1 | inactive |
| CO[Si](CCCNCCN)(OC)OC | inactive |
| Cc1ccccc1S(=O)(=O)O | inactive |
| Cc1ccnc(N)c1 | inactive |
| CCCCNC(N)=O | inactive |
| O=C1NC(=O)[C@@H]2CC=CC[C@H]12 | inactive |
| OCCN(CCO)c1cccc(Cl)c1 | inactive |
| CC=CC(=O)O | inactive |
| c1cc(N(CC2CO2)CC2CO2)ccc1Cc1ccc(N(CC2CO2)CC2CO2)cc1 (stereo not given) | inactive |
| O=C(OCc1ccccc1)c1ccccc1 | inactive |

| Compound | outcome |
| --- | --- |
| C=C1CC[C@H]2C[C@@H]1C2(C)C | inactive |
| Brc1ccc(Oc2ccc(Br)cc2)cc1 | inactive |
| CN(C)CCCN1c2ccccc2CCc2ccc(Cl)cc21 | inactive |
| Cc1cc2nc3c(=O)[nH]c(=O)nc-3n(C[C@H](O)[C@H](O)[C@H](O)CO)c2cc1C | inactive |
| CCOC(=O)c1ccccc1 | inactive |
| C=CC(C)(CCC=C(C)C)OC(=O)c1ccccc1 (stereo not given) | inactive |
| CN(C)CCC(c1ccc(Cl)cc1)c1ccccn1 (stereo not given) | inactive |
| CC1=NN(c2cc(Cl)c(S(=O)(=O)O)cc2Cl)C(=O)C1N=Nc1ccc(S(=O)(=O)O)cc1 (stereo not given) | inactive |
| CC1=C(CC=O)C(C)(C)CCC1 | inactive |
| c1cc[c]([Bi]([c]2ccccc2)[c]2ccccc2)cc1 | inactive |
| CC(C)=CCOC(=O)c1ccccc1 | inactive |
| c1ccc(CNc2ncnc3nc[nH]c23)cc1 | inactive |
| CN(C)c1ccc(C(c2ccccc2)c2ccc(N(C)C)cc2)cc1 | inactive |
| CCCCOC(=O)COc1ccc(Cl)cc1Cl | inactive |
| CCCCCCC1CCC(=O)O1 (stereo not given) | inactive |
| CCC(C)(CCC(C)C)C(=O)O (stereo not given) | inactive |
| CC/C=C\CC/C=C/C(OCC)OCC | inactive |
| CCCCCCCCCCCCCC | inactive |
| O=C(O)Cc1c[nH]c2ccccc12 | inactive |
| OCCOCCOCCOCCOCCO | inactive |
